# Bioassay records deposited in PubChem by National Center for Advancing Translational Sciences (NCATS).
# SKOV3 invasion – inhibitors of ovarian cancer cell adhesion and invasion in omental model; SKOV3ip1-GFP adhesion/invasion on 3D omental model, fluorescence; Potency, µM (highest dose often 45.8 µM), for inactives: top-dose activity change, negative = inhibition, most hits filed as inhibitors; 0.1% of 46,000 active;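 note: potency is the fitted concentration of half-maximal effect; plate controls were DMSO wells for no effect and tomatine positive control wells for full effect; nearly all actives have a fitted effect of over 65% in size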
#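 A 3D layer of primary human omental fibroblasts, mesothelial cells, fibronectin and collagen I, grown 48 hr, received SKOV3ip1-GFP cells in serum-free medium plus compounds at 0.36-46 umol/L. After 2 hr RT and 16 hr 37 C, fixed adherent GFP cells were counted; normalized to DMSO and tomatine.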
# PMP22 txn prim – modulators of PMP22 gene transcription in S16 Schwann cells; S16 Pmp22-F2sN Schwann cells, FLuc/NLuc coincidence luminescence, 24 h; Potency, µM (top dose mostly 57.5 µM), without a hit: at the highest dose activity change, negative = inhibition, usual class: inhibitors; 2% of 43,000 active; AID 1508649; active = clear falling dose curves in both reporters; inconclusive = both reporters move, but less clearly or upward; inactive = either reporter flat; the % is the NLuc reporter signal; note: potency is the fitted concentration of half-maximal effect; % is set by controls: 0 for no effect and ±100 for the full control effect
#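 S16(c9) Schwann cells with FLuc/NLuc coincidence reporter in the Pmp22 3' UTR; compounds pin-transferred, 24 h at 37C. Dual-luciferase read: FLuc first, then NLuc after Stop&Glo, each 10 min at room temperature.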
# mTORC1 inh – reduces mTORC1 signaling in Tsc2 and p53 null MEF cells | 0.78% of 44,000 active | Tsc2-/- p53-/- MEF, phospho-rpS6 immunofluorescence/PI, 24 h | Potency, µM (series often up to 38.3 µM), inactives show at the top dose activity change, negative = inhibition, actives largely listed as inhibitors | AID 493208;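 note: potency is the fitted concentration of half-maximal effect; plate controls were DMSO for no effect and rapamycin for full effect; nearly all actives have a fitted effect of over 50% in size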
#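 Read-out: phospho-S6 Alexa-488 intensity over PI intensity per well, scored as % active cells using thresholds from rapamycin (7.5 nM) and DMSO controls. Tsc2-/-, p53-/- MEFs exposed to compound for 24 h; PI cell count recorded as viability.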
# S16 viability – S16 Schwann cell cytotoxicity; S16 Pmp22-F2sN Schwann cells viability, CellTiter-Glo, 24 h; Potency, µM (top dose mostly 57.5 µM), without a hit: at the highest dose activity change, negative = cytotoxicity, most hits filed as cytotoxic; 0.48% of 43,000 active; AID 1508642; note: potency is the fitted concentration of half-maximal effect; % is set by controls: 0 for no effect and ±100 for the full control effect; nearly all actives have a fitted effect of over 65% in size
#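 Rat S16 Schwann reporter line, 24 h treatment with library compounds delivered at 23 nL per well. Cell viability by CellTiter-Glo luminescence.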
# p53null 39C tox – p53 null cell cytotoxicity, nonpermissive temperature. H1299 p53-null (neo) cells, 39C, ATPlite viability, 24 h. Potency, µM (highest dose often 46.1 µM), without a hit: top-dose activity, negative = cell killing, most hits filed as cytotoxic. 0.97% of 55,000 active;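 note: potency is the fitted concentration of half-maximal effect; 0% = DMSO only and -100% = full killing by 100 µM tamoxifen; nearly all actives have a fitted effect of over 50% in size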
#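 ATP-luminescence viability readout (ATPlite, 20 min RT) after 24 hr compound treatment at 39C of H1299-neo or H1299-p53A138V cells; titration up to 46 uM; normalized to DMSO and 100 uM tamoxifen; Hill-fit AC50.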
# p53null 32C kill – selectivity test: cytotoxicity in p53 null cells, permissive temperature; Potency, µM (titrated, usually from 46.1 µM), for the others: at the highest dose activity change, negative = cytotoxicity, usual class: cytotoxic; H1299-neo p53 null cells, ATP luminescence, 24 h, 32C; 0.62% of 55,000 active; AID 903;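 note: potency is the fitted concentration of half-maximal effect; 0% = DMSO only and -100% = full killing by 100 µM tamoxifen; nearly all actives have a fitted effect of over 55% in size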
#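 Overnight 37C seeding (600 cells/well) of H1299-neo preceded a 24 hr, 32C exposure to compounds up to 46 uM. ATP levels, read by luminescence after 20 min at RT, indicated surviving cells.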
# NLuc sat counter – NanoLuc enzyme inhibition artifact for PMP22 screen | 4% of 690 active | shares compounds with PMP22 txn prim | Potency, µM (series often up to 57.5 µM), for the others: at the highest dose activity change, negative = inhibition, hits mostly inhibitors | Secreted NLuc enzyme (filtered S16 cell medium), Nano-Glo luminescence; note: potency is the fitted concentration of half-maximal effect; % is set by controls: 0 for no effect and ±100 for the full control effect
# NLuc Km counter – counter-screen for PMP22 expression modulators: NanoLuc inhibition at Km; shares compounds with PMP22 txn prim; secreted NLuc enzyme, coelenterazine luminescence, Km conditions; Potency, µM (highest dose often 57.5 µM), for the others: at the top dose activity change, negative = inhibition, usual class: inhibitors; 5% of 690 active; AID 1508639; note: potency is the fitted concentration of half-maximal effect; % is set by controls: 0 for no effect and ±100 for the full control effect
# FLuc counter – firefly luciferase enzyme inhibition artifact for PMP22 screen; shares compounds with PMP22 txn prim; purified P. pyralis FLuc, luminescence, 10 min; Potency, µM (series often up to 57.5 µM), without a hit: top-dose activity, negative = inhibition, most hits filed as inhibitors; 690 tested, under 10 active; AID 1508640; note: % of control where 0% means no effect
# Target sequence (P08659 whole entry, looked up): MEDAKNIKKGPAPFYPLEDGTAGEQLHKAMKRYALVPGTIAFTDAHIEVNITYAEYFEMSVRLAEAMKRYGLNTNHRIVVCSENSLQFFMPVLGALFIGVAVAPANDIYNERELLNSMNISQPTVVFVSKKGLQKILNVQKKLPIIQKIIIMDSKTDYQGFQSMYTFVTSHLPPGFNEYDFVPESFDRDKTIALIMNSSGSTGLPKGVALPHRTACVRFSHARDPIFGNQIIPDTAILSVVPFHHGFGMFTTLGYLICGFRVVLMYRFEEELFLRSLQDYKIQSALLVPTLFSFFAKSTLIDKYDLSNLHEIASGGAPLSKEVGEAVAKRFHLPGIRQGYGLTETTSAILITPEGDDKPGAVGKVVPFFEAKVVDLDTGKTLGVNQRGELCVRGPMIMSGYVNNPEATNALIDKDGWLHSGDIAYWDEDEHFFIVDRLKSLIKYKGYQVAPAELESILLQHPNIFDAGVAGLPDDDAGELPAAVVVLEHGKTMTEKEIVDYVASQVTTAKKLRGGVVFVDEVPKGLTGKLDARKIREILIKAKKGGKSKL
# S16 F2sN tox cnf – confirmation of cytotoxicity in S16 Pmp22-F2sN Schwann cells (luciferase reporters placed in the Pmp22 gene); shares compounds with PMP22 txn prim; S16 Schwann cells viability, CellTiter-Glo ATP luminescence, 24 h; AID 1508641; 7% of 690 active; Potency, µM (highest dose often 57.5 µM), inactives show top-dose activity change, negative = viability loss, usual class: cytotoxic; note: potency is the fitted concentration of half-maximal effect; % is set by controls: 0 for no effect and ±100 for the full control effect
# PMP22 txn cnf – confirmation of modulators of PMP22 gene transcription in S16 cells | 22% of 690 active | AID 1508646 | S16 Schwann cells Pmp22-F2sN, dual luciferase, 24 h | shares compounds with PMP22 txn prim | Potency, µM (doses to about 57.5 µM), without a hit: at the highest dose activity change, negative = inhibition, actives largely listed as inhibitors; active = clear falling dose curves in both reporters; inconclusive = both reporters move, but less clearly or upward; inactive = either reporter flat; the % is the FLuc reporter signal; note: potency is the fitted concentration of half-maximal effect
# PMP22 prot conf – rat PMP22 protein level modulation, confirmatory; 95 tested, under 10 active; AID 1508647; shares compounds with PMP22 txn prim; Potency, µM (highest dose often 27.9 µM), for the others: at the highest dose activity change, negative = inhibition, usual class: inhibitors; S16 Schwann cells Pmp22-HiBiT, luminescence, 48 h
# Active calls of the source: *; i = inactive; ? = inconclusive; / = no result given. An excerpt weighted towards active compounds, which were near 3% of everything screened. Unless noted, calls come from the whole dose curve; as a rule, active = well fitted curve in the direction sought with a large enough effect; inconclusive = small, poorly fitted or top-dose-only effect, or another doubt; inactive = no such curve, though single readings can be large; an effect the other way counts as inactive or inconclusive.
SMILES,SKOV3 invasion,PMP22 txn prim,mTORC1 inh,S16 viability,p53null 39C tox,p53null 32C kill,NLuc sat counter,NLuc Km counter,FLuc counter,S16 F2sN tox cnf,PMP22 txn cnf,others
Cc1cccc(NC(=O)c2sc3nc4c(cc3c2N)CCCCCC4)c1C,-10%,?,?,17%,?,-3%,-7%,-2%,-7%,0%,-40%,
Cc1c(CN2CCN(C(=O)C(C)C)CC2)sc2c(N3CCOCC3)nc(-c3cnc(N)nc3)nc12,19%,/,/,/,/,/,/,/,/,/,/,
COC(=O)c1c(-c2ccc(Cl)cc2)noc1N1CCN(c2ccccc2OC)CC1,?,8.9µM*,9%,?,?,13%,-5%,-3%,-7%,30%,19µM*,PMP22 prot conf=28%
CCOC(=O)c1c(NC(=O)c2nc(S(C)(=O)=O)ncc2Cl)sc(C(C)=O)c1C,?,4.3µM*,3.7µM*,?,23%,-9%,?,?,-10%,14µM*,3.4µM*,PMP22 prot conf=?
Cc1nnc(NC(=O)CSc2nc3c([nH]c4ccccc43)c(=O)n2-c2ccccc2)s1,5%,?,0%,21%,7%,0%,/,/,/,/,/,
COc1cc(C(=O)Nc2c(C(=O)Nc3ccccc3F)oc3ccccc23)cc(OC)c1OC,i,17µM*,-8%,1%,-12%,4%,-3%,-4%,?,-2%,?,
Cc1ccc(C(=O)COC(=O)CCC(=O)Nc2ccc(Oc3ccccc3)cc2)cc1C,1%,0%,3%,-6%,-20%,0%,/,/,/,/,/,
CCOC(=O)c1ccccc1NC(=O)c1nn(C)c2c1COc1ccccc1-2,-6%,17µM*,-17%,9%,43%,26%,-7%,2%,-14%,-8%,18µM*,
CCOc1ccccc1CNC(=O)CCn1c(=O)c2cccn2c2ccc(F)cc21,1%,14µM*,?,6%,56%,10%,1%,1%,0%,-2%,?,
CCOC(=O)c1cc2c(=O)n3ccccc3nc2n(C(C)C)c1=NC(=O)c1c(-c2c(F)cccc2Cl)noc1C,5%,11µM*,-1%,?,33%,12%,?,-16%,3%,18%,?,
COc1ccccc1-c1cc(C(=O)Nc2cc(Cl)ccc2O)no1,2%,/,-29%,/,-12%,-4%,/,/,/,/,/,
